Publication PMC12136788
Where a chain is given by its changes, count along the chain named. Over roughly 24,000 sequences, “enrichment r” has its median near 0.99; the highest 2% begin near 3.7. The full list was thinned out, with the highest values kept by preference.

T1: UNK ZnF1-3 (human, UniProt Q9C0B0 31-174)
T1 sequence: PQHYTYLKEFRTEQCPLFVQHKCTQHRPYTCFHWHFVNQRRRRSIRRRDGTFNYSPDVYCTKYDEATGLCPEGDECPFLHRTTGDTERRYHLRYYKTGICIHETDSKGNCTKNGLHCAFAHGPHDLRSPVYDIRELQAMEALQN

B1: chr2:176857141:176857142:-_ENSG00000144320_ENST00000272748|hu_mus|motif|central (ssRNA)
RNA: GGGAGUUCUACAGUCCGACGAUCUUUUUGCAAUCUCUGAUUUUUUUCUCUAAAUUCUUCCAAUGCUUGAAUUUCCUUAUCGGUAUUUUCUAGAACUUCUACUGUUGAAGGUUUUGCCCUCCAUCGAGAAAAUAAUCCACCCAUCAACAGAGGAUUGAGCAUCA
B2: 47141246_47141366_1218_CDS_ENSMUSG00000038291_ENSMUST00000170416|mouse|control|control (ssRNA)
RNA: GGGAGUUCUACAGUCCGACGAUCUUCUUCCUCACGCAUGAGCUUCUCAUACAGGUCGCUGACGAGGAAGGAGGGGUAAUACCGCUCCCUCAGCACCUCGGACACAUCGGCUUGGAUUUUGCUGAACACCUCGAUGCCUCUGUUCAACAGAGGAUUGAGCAUCA
B3: chr17:26875717:26875718:-_ENSG00000109103_ENST00000335765|hu_mus|FALSE|FALSE (ssRNA)
RNA: GGGAGUUCUACAGUCCGACGAUCACGGAUCUUGAACCUGACGAAGUCAAUCUUGUAGAUAUUUUCCUCAGGGGAGCACAGGUAGUCACCCGUGAUCCGCUGCAGCCCCAGCACAUCCUCCGGCCCGAUGGGCUGCUUGCCCUGCAACAGAGGAUUGAGCAUCA
B4: 230825810_230827160_2020_CDS_ENSG00000135775_ENST00000366669|human|control|control (ssRNA)
RNA: GGGAGUUCUACAGUCCGACGAUCGUUUAAUACAUCUGACACGGUUUCAUAGUACUUAUGAGUGCUUUCACUGAGAGUGCCUUCUAGCCACUGCUGAAUUAUUGCUUGUUUGAGCUUAUCCUUGUGUCCGCUCUGAAGCUGGAACAACAGAGGAUUGAGCAUCA
B5: chr2:242098653:242098654:+_ENSG00000115685_ENST00000406106|hu_mus|FALSE|FALSE (ssRNA)
RNA: GGGAGUUCUACAGUCCGACGAUCAUCAUAGAGAUCCAGUUCUCGAAGACUCUGCAGUUCUUCCAGGUUUUCAAUGCAUUUAAUUAGGUUUUGACGAAGGCAGAGUGACUUCACUUUCUUUAGCACCUCCAAGCCUUCAAUCUUCAACAGAGGAUUGAGCAUCA
B6: chr15:85259290:85259291:-_ENSG00000140612_ENST00000559729|hu_mus|FALSE|FALSE (ssRNA)
RNA: GGGAGUUCUACAGUCCGACGAUCAUUUAGGACUUGGUAGUACAGCUGCCUCUUGUUCAUCCGCCGCACAUCGUCUAGAAAGUCUAGAGACAGCAUGGUGAGAUGGAGAGCGCGACAACUAGCAGCCAAGAGGGCGCGAUAGAACAACAGAGGAUUGAGCAUCA
B7: 2747543_2750058_4223_CDS_ENSG00000101596_ENST00000320876|human|control|control (ssRNA)
RNA: GGGAGUUCUACAGUCCGACGAUCUUGGUUUGAAGGCAUGAGCUUUAAAUUGCUAGCUUUUGUAAGACUUAUUUUAACAUGUUGUACCGGUGCUGGAUUAUCCCACUGAUCACAAAGUUGAACAAUAAUAGGGUUCUGUAAAUCCAACAGAGGAUUGAGCAUCA
B8: chr8:13019523:13019524:+_ENSMUSG00000031442_ENSMUST00000123811|mus_mus|FALSE|FALSE (ssRNA)
RNA: GGGAGUUCUACAGUCCGACGAUCUUAAAGUUUUGAGGCCAGAGUACCACAAAAAAUGGCCAUGGGGUUAAUCCCUGUUUAAAAAAAAUCAAAAACUUAUAAAAGACGAGAGUCCCUUGACCCCCCCUUAGGCUGUUGGUAGCACAACAGAGGAUUGAGCAUCA
B9: chrX:101157612:101157613:-_ENSMUSG00000056537_ENSMUST00000070705|mus_mus|motif|central (ssRNA)
RNA: GGGAGUUCUACAGUCCGACGAUCAAAUUAUCAGUAACAGGUUAGCAAUUCAUCUGGUACCGAAAUCAAAUGUUUAAGUCCGGAAAUGUUGUUUUUAAAAUAUUCUUUCCAUCCUGAAAGAGAAACUAGAGAAAAGGCAUGAUACAACAGAGGAUUGAGCAUCA
B10: 5810229_5811228_1359_CDS_ENSG00000099219_ENST00000339450|human|control|control (ssRNA)
RNA: GGGAGUUCUACAGUCCGACGAUCAGUCUUAUGUUUGGGCUGCAAAAAUUUUUUGCCCAGGUACAAAACAACACCCAUUACCACCAUGUAGUUUAUGAUUGAGCCAAUACGAGAGGGGUAGGCAAUGACAAACAGGCCCAGCACCAACAGAGGAUUGAGCAUCA
B11: chr8:90938390:90938391:+_ENSG00000164823_ENST00000451899|hu_hu|FALSE|FALSE (ssRNA)
RNA: GGGAGUUCUACAGUCCGACGAUCAAGAAUAUGAAGUACCUGUCAAGGUUUCAACGAUAAAAAUAUUUUUUAAAAGACCCUAUUUGGUAAUAAAUUAGAUUUAUACAAUUGAUAAUUUCAAAAUAAAUAAAAUCUGAGUUGUAACAACAGAGGAUUGAGCAUCA
B12: chr8:90938390:90938391:+_ENSG00000164823_ENST00000451899|hu_hu|motif|central (ssRNA)
RNA: B11 RNA with U80G, A81G
B13: chr2:125083379:125083380:+_ENSMUSG00000027203_ENSMUST00000082122|mus_mus|motif|central (ssRNA)
RNA: GGGAGUUCUACAGUCCGACGAUCUUAAAAAAAAUUACAAAUGAUACAGCAAUUAUGAUCAAAAACAGUUUUUGGAAGGCGGUAAUUUAAAUAAUACAACAACAACAAAAAAUCUAACUGUACCCUGGGUUUUACCAAGUCUGCCAACAGAGGAUUGAGCAUCA
B14: chr2:44571030:44571031:-_ENSG00000138078_ENST00000409411|hu_hu|FALSE|FALSE (ssRNA)
RNA: GGGAGUUCUACAGUCCGACGAUCUCUUAUCUUGGCAGCCACAUAUUUUUCAUCUGGAGCAACUCUGAUACAAUCAAUGAAGGGCUGGUCUAACUUAAGUUCCUCCAAAUUGAAUAAAACUUCAUAAUUAUCAUUGUCUGCUUCCAACAGAGGAUUGAGCAUCA
B15: chr2:125083379:125083380:+_ENSMUSG00000027203_ENSMUST00000082122|mus_mus|FALSE|FALSE (ssRNA)
RNA: B13 RNA with G80U, G81A
B16: chr13:107772667:107772668:-_ENSMUSG00000021693_ENSMUST00000022204|mus_hu|motif|central (ssRNA)
RNA: GGGAGUUCUACAGUCCGACGAUCCAUUUCAUUAGGAGCUGAGUCAUCAAAGGCAUAAUCAAAACGAAAUGUUUGGUUUUCGGGGUACCUUGUUAAAUCUACUUUUUGUUUUGGUUCAUGUACCAUCACAACAUCUUUACUAGGCAACAGAGGAUUGAGCAUCA

Each binder was assayed against T1, UNK ZnF1-3 (assay: nsRBNS (natural sequence RNA bind-n-seq); RBNS binding buffer (assumed for nsRBNS): 25 mM Tris pH 7.5, 150 mM KCl, 3 mM MgCl2, 0.01% Triton X-100, 500 ug/ml BSA, 20 U/ml SUPERase-In, 4 C; UNK is unkempt and MSI1 is Musashi-1; names of the RNAs are library labels; protein concentration not given here; high values mean tight binding).
B1 showed a binding signal of 0.366 enrichment R.
B2 gave a binding signal of 0.729 enrichment R.
B3 gave a binding signal of 0.51 enrichment R.
For B4, the binding signal was 0.468 enrichment R.
Work on B5 yielded a binding signal of 0.6 enrichment R.
In the case of B6, the binding signal is reported as 0.618 enrichment R.
B7 showed a binding signal of 1.18 enrichment R.
Binder B8 has a binding signal of 4.16 enrichment R.
Work on B9 yielded a binding signal of 1.32 enrichment R.
Work on B10 yielded a binding signal of 1.77 enrichment R.
Work on B11 yielded a binding signal of 2.3 enrichment R.
Binder B12 has a binding signal of 6.04 enrichment R.
In the case of B13, the binding signal is reported as 4.51 enrichment R.
B14 gave a binding signal of 1 enrichment R.
Binder B15 has a binding signal of 4.2 enrichment R.
With B16 the binding signal was 1.02 enrichment R.
